# Experiment: qHTS profiling of inhibitors of Plasmodium falciparum (DD2) proliferation (acoustic dispense)
# Settings: P. falciparum Dd2 in erythrocytes, SYBR Green DNA, 72 h; at 49.8 µM (top of the series) unless noted
row,SMILES,"parasite growth, lower = inhibition"
1,COc1ccc2nc3cc(Cl)ccc3c(Nc3cc(CN4CCCC4)c(O)c(CN4CCCC4)c3)c2n1,0.653%
2,CCc1cc(Nc2nccc(-c3c(-c4ccc(OC)c(C(=O)Nc5c(F)cccc5F)c4)nc4ccccn34)n2)c(OC)cc1N1CCC(N2CCN(S(C)(=O)=O)CC2)CC1,-0.192%
3,CCOC(=O)[C@H](CCc1ccccc1)N[C@H]1CS[C@H](c2cccs2)CN(CC(=O)O)C1=O,61.3%
4,CCC(=O)N1CCN(c2ccc(-n3c(=O)ccc4cnc5ccc(-c6cnc7ccccc7c6)cc5c43)cc2C(F)(F)F)CC1,3.68%
5,CC(=NNC(=S)N1CCC1)c1ccccn1,-0.523%
6,CC[C@]1(O)C[C@H]2CN(CCC3=c4ccccc4=N[C]3[C@@](C(=O)OC)(c3cc4c(cc3OC)N(C)[C@H]3[C@@](O)(C(N)=O)[C@H](O)[C@]5(CC)C=CCN6CC[C@]43[C@@H]65)C2)C1,3.44%
7,Cc1ccc([N+](=O)[O-])cc1S(=O)(=O)N(C)N=Cc1cnc2ccc(Br)cn12,6.06%
8,FC(F)c1nc2ccccc2n1-c1nc(N2CCOCC2)nc(N2CCOCC2)n1,0.937%
9,CC(=O)Nc1nc(C)c(-c2ccc(Cl)c(S(=O)(=O)NCCO)c2)s1,-0.252%
10,C=CCNc1c(O)cc2c(O)c1C[C@@H](C)C[C@H](OC)[C@@H](O)[C@@H](C)C=C(C)[C@H](OC(N)=O)[C@@H](OC)C=CC=C(C)C(=O)N2,-0.701%
11,O=C(Nc1cn[nH]c1-c1nc2ccc(CN3CCOCC3)cc2[nH]1)NC1CC1,0.452%
12,CC[C@H]1CN2CCc3cc(OC)c(OC)cc3[C@H]2C[C@@H]1C[C@@H]1NCCc2cc(OC)c(OC)cc21,0.111%
13,O=C1c2ccccc2-[n+]2ccc3c([nH]c4ccccc43)c21,2.4%
14,CC(C)C[C@H](NC(=O)[C@H](CCc1ccccc1)NC(=O)CN1CCOCC1)C(=O)N[C@@H](Cc1ccccc1)C(=O)N[C@@H](CC(C)C)C(=O)[C@@]1(C)CO1,0.838%
15,CC(C)N=C(N)N=C(N)Nc1ccc(Cl)cc1,-0.338%
16,CCCCN(CCCC)CC(O)c1cc(Cl)cc2c1-c1ccc(Cl)cc1C2=Cc1ccc(Cl)cc1 (centres undefined),-0.158%
17,CO[C@H]1C=CC=C(C)C(=O)NC2=CC(=O)C(NCCN(C)C)=C(C[C@@H](C)C[C@H](OC)[C@@H](O)[C@@H](C)C=C(C)[C@@H]1OC(N)=O)C2=O,-1.01%

row,SMILES,"parasite growth, lower = inhibition"
1,Cc1[nH]c2ccccc2c1CCNCc1ccc(C=CC(=O)NO)cc1,-0.777%
2,Cc1cn[nH]c1,23.6%
3,COc1ccc(-c2ccc3ncc4c(c3c2)n(-c2ccc(N3CCNCC3)c(C(F)(F)F)c2)c(=O)n4C)cn1,2.81%
4,COc1cc(NCc2ccc3nc(N)nc(N)c3c2C)cc(OC)c1OC,-1.45%
5,Cn1c(=O)c(-c2c(Cl)cccc2Cl)cc2cnc(Nc3cccc(C(=O)O)c3)nc21,-0.0499%
6,Clc1ccc2c(N3CCN(CCCN4CCN(c5ccnc6cc(Cl)ccc56)CC4)CC3)ccnc2c1,-0.434% [at 23.2 µM]
7,Cn1c2ccccc2c2c3c(c4c5ccccc5n(CCC#N)c4c21)CNC3=O,70.2%
8,C[C@@H]1CCC2[C@@H](C)[C@@H](O)O[C@@H]3O[C@@]4(C)CC[C@@H]1[C@@]23OO4 (some centres undefined),-0.395%
9,COc1ncc(-c2ccc3nccc(-c4ccnnc4)c3c2)cc1NS(=O)(=O)c1ccc(F)cc1F,-0.286%
10,Cc1cnc(Nc2ccc(CN3CCOCC3)cc2)nc1Nc1cccc(S(=O)(=O)NC(C)(C)C)c1,0.192%
11,C=CCn1c(=O)c2cnc(Nc3ccc(N4CCN(C)CC4)cc3)nc2n1-c1cccc(C(C)(C)O)n1,-0.0983%
12,C[C@H]1c2cccc(O)c2C(O)=C2C(=O)[C@]3(O)C(O)=C(C(N)=O)C(=O)[C@@H](N(C)C)[C@@H]3[C@@H](O)[C@@H]21,1.85%
13,NC1CCC(Nc2nc(Nc3ccc(C(=O)N4CCCCC4)cc3)c3ncn(-c4cccc(F)c4)c3n2)CC1 (centres undefined),-0.359%
14,Nc1cccc(-c2csc(NC(=O)CCCCCCC(=O)NO)n2)c1,-0.461%
15,O[C@H](c1cc(C(F)(F)F)nc2c(C(F)(F)F)cccc12)[C@H]1CCCCN1,0.891% [at 23.2 µM]
16,Cn1c(=O)n(-c2ccc(C(C)(C)C#N)cc2)c2c3cc(-c4cnc5ccccc5c4)ccc3ncc21,1%
17,CC[C@@]1([C@@H]2O[C@@H]([C@H]3O[C@@](O)(CO)[C@H](C)C[C@H]3C)C[C@H]2C)CC[C@H]([C@]2(C)CC[C@]3(C[C@H](O)[C@@H](C)[C@@H]([C@@H](C)[C@@H](OC)[C@H](C)C(=O)O)O3)O2)O1,-0.231% [at 23.2 µM]

# From PubChem BioAssay AID743365 (National Center for Advancing Translational Sciences (NCATS), 2014)
